Among all 340,000 compounds or so, about 6,400 (1.9%) were called active. Entries that show only a call come without a potency. About 4% were inconclusive and are not listed. The call rests on the fitted dose curve; in most records, active means well fitted falling curve with a large enough effect; inconclusive means small, poorly fitted or top-dose-only effect; inactive means no such curve, though single readings can be large or run the other way. For the sample, actives were picked, then their nearest neighbours and some compounds at random.
Biological target: ATP-dependent Clp protease proteolytic subunit (Bacillus subtilis (strain 168)) (UniProt P80244)
Assay: qHTS Assay for Activators of ClpP; further: the source files actives as falling curves though it sought activators and does not explain the sign; nearly all actives have a fitted effect of over 65% in size
Conditions: purified B. subtilis ClpP, FRET peptide cleavage, 20 min; series mostly up to 57.5 µM
How it was run: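 Buffer: 100 mM Tris/HCl pH8, 100 mM KCl, 0.05% low protease BSA, 2.5% glycerol, 0.01% Tween-20. ClpP 10 microg/mL final; 20 min RT; delta FRET normalized to ADEP and DMSO controls.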
Potency means the concentration at half of the fitted maximal effect.

ATP-dependent Clp protease proteolytic subunit (Bacillus subtilis (strain 168)), sequence (P80244 whole entry, looked up): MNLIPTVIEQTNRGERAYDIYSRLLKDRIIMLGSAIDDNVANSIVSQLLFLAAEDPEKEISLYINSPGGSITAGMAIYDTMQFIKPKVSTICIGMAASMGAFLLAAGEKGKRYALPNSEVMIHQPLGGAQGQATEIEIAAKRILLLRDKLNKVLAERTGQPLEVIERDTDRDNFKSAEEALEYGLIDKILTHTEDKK

Row | Compound | Potency
1 | Cc1cccc(CN2Cc3cccc4c3[C@H](C=CC4)CC2=S)c1 | inactive
2 | O=C(c1cc(C2CCCCN2S(=O)(=O)c2ccccc2)on1)N1CCOCC1 (configuration not stated) | inactive
3 | CN(Cc1cn(Cc2ccc(C(F)(F)F)cc2)nn1)C1CN(Cc2cn(Cc3ccc(C(F)(F)F)cc3)nn2)S(=O)(=O)C1 (configuration not stated) | inactive
4 | Cc1cccc(C)c1NC(=O)C(c1cccc2ccccc12)n1c(=O)c(-c2ccco2)nc2ccccc21 (configuration not stated) | inactive
5 | COc1ccc(CNC(=O)c2cc3cccc(OC)c3oc2=O)cc1 | inactive
6 | COc1cccc(NC(=O)C2(C)CCN2Cc2ccccc2Cl)c1 (configuration not stated) | inactive
7 | O=C(Nc1cc(-c2nc3ncccc3o2)ccc1Cl)c1ccco1 | inactive
8 | Cc1cccc(C)c1-n1nnnc1C(CCc1ccccc1)N1CCN(C/C=C/c2ccccc2)CC1 (configuration not stated) | inactive
9 | COc1cc2[nH]c(=O)n(Cc3ccc(C(=O)NCc4ccc(C)cc4)cc3)c(=O)c2cc1OC | 10 µM (active)
10 | CCCCCn1nnnc1-c1nc2cc3ccccc3cc2[nH]c1=O | inactive
11 | O=C(Cn1nc(C(F)(F)F)c2c1CCC2)NCc1ccc(F)cc1 | inactive
12 | Cc1ccc(C(=O)NCCSc2c(C)[nH]c3ccccc23)cc1C | inactive
13 | COc1ccc(COC[C@H](CC(C)C)N2CCN(C(=O)c3cccc(C(F)(F)F)c3)CCC2=O)cc1 | inactive
14 | COc1ccc(CCNc2cc(C)nc3c(-c4ccc(Cl)cc4)c(C)nn23)cc1OC | 28.2 µM (active)
15 | COC(=O)c1[nH]c2ccccc2c1NC(=O)CN1CCCc2ccccc21 | inactive
16 | O=C(CSc1nnc(-c2ccco2)o1)NCC(=O)c1ccccc1 | inactive
17 | CC(C)n1c(CN2CCN(Cc3ccccc3)CC2)nc2ccccc21 | inactive
18 | COc1ccc(C(=O)NC(C)CCc2ccccc2)c(OC)c1 (configuration not stated) | inactive
19 | CCOc1ccc(NC(=O)c2ncoc2-c2ccco2)cc1 | inactive
20 | COc1ccc(C(=O)Nc2nc(-c3ccc(S(=O)(=O)N4CCOCC4)cc3)cs2)cc1 | inactive
21 | Cn1c(=NC(=O)CSCC(=O)N2CCCCC2)sc2ccccc21 | 35.5 µM (active)

Row | Compound | Potency
22 | CO[C@@H]1CN(C)C(=O)c2cc(NC(=O)Nc3cc(F)ccc3F)ccc2OC[C@H](C)N(C(=O)c2ccccn2)C[C@@H]1C | inactive
23 | CCOC(=O)c1cc(C)nc(S(C)(=O)=O)c1C#N | inactive
24 | O=C(Nc1ccc(N2CCOCC2)cc1)c1cccc2c(-c3ccc(F)c(F)c3)coc12 | inactive
25 | COc1ccc(OCCCn2c(C)nc3cc(C)c(C)cc32)cc1 | inactive
26 | Cc1ccc([C@@H]2CC(=O)[C@@H]3CN(S(=O)(=O)c4ccc(C)cc4)[C@H](c4ccccc4F)C[C@@H]3N2S(=O)(=O)c2ccc(Cl)cc2)cc1 | inactive
27 | Cc1ccc2[nH]c3c(=O)n(Cc4ccccn4)cnc3c2c1 | 31.6 µM (active)
28 | Cc1ccc(C2CCN(C(=S)Nc3cccc(Cl)c3)C2)cc1 (configuration not stated) | inactive
29 | COCCNc1ncnc2c1nc1n2CCCC1 | inactive
30 | CC(C)c1cc(C(N)=O)c(NC(=O)c2cccc(COc3ccc(Br)cc3)c2)s1 | 25.1 µM (active)
31 | COc1cc(/C=N/NC(=O)CNC(=O)c2ccncc2)ccc1OC(C)=O | inactive
32 | COC(=O)[C@]12CCCCC=C1N(CCC1=CCCCC1)C(=O)[C@H](CC(=O)NCC1CCCCC1)C2 | inactive
33 | CCOC(=O)N1CCN(C(=O)c2ccc3nc4cc(Cl)ccc4c(=O)n3c2)CC1 | 3.55 µM (active)
34 | O=C(Nc1ccc(-c2nnc(-c3ccccc3)o2)cc1)C1CCCO1 (configuration not stated) | 12.6 µM (active)
35 | CCCCNC(=O)c1nc(C2CCN(S(=O)(=O)c3ccc(F)c(F)c3)CC2)oc1-c1cccc(C(F)(F)F)c1 | inactive
36 | CC1(C)CC(=O)c2cc(OCC(=O)NCC3CCCO3)ccc2O1 (configuration not stated) | 11.2 µM (active)
37 | O=C(COc1ccc2c3c(c(=O)oc2c1)CCC3)NC1CCCCC1 | 14.1 µM (active)
38 | CN1CCN(C(=O)c2ccc(NC(=O)c3ccc(Br)o3)cc2)CC1 | inactive
39 | CCOc1ccc(NC(=O)c2c(NC(=O)Cc3ccccc3)sc3c2CCCCC3)cc1 | inactive
40 | O=C(C[n+]1ccncc1)c1ccc2c(c1)CCCC2 | inactive
41 | COc1ccc(CN(Cc2ccccc2)C(=O)c2ccc(O)cc2)cc1COc1ccc(NC(C)=O)cc1 | inactive
42 | OC[C@@H]1CN(Cc2ccc(F)cc2)C[C@H](n2cnc3c(NC4CCCC4)ncnc32)O1 | inactive

Row | Compound | Potency
43 | CC(C)C1CCN(C(=O)C2CCC(=O)N(C3CCCCCC3)C2)CC1 (configuration not stated) | inactive
44 | CCC(C)CN1C(=O)CSCC1(C)C(=O)NCc1ccccc1 (configuration not stated) | inactive
45 | COc1ccc(C2OC(CCc3ccccc3)Cc3[nH]c(=S)[nH]c(=O)c32)cc1 (configuration not stated) | inactive
46 | COc1ccc(CC(N)c2csc(NC(=O)Nc3ccc(C(C)C)cc3)n2)cc1 (configuration not stated) | inactive
47 | COc1ccc(NC(=O)C2Cc3c(-c4ccc(Cl)cc4)ccnc3O2)cc1 (configuration not stated) | inactive
48 | CCC(c1nnnn1-c1ccc2c(c1)OCCO2)N1CCN(c2ccc(C(F)(F)F)cn2)CC1 (configuration not stated) | inactive
49 | CCOC(=O)c1cnc(COc2ccccc2Cl)[nH]c1=O | inactive
50 | NC(=O)Nc1ccc(/C=C/c2ccnc3ccccc23)cc1 | inactive
51 | O=C(c1ccc2c(=O)n(Cc3ccco3)c(=S)[nH]c2c1)N1CCCC1 | inactive
52 | O=C(Cc1ccccc1)NCc1ccc(F)cc1 | inactive
53 | CC(C)c1ccc(Cn2c(COc3ccccc3)nc3ccccc32)cc1 | inactive
54 | COc1ccc(-c2[nH]nc(-c3ccccc3)c2-c2nc3ccccc3[nH]2)cc1 | 25.1 µM (active)
55 | COC(=O)[C@]12CCCCC=C1N(Cc1ccc3c(c1)OCO3)C(=O)[C@H](CC(=O)NCc1cccs1)C2 | inactive
56 | COC(=O)c1sccc1NC(=O)CCC1CCCC1 | inactive
57 | CCCNC(=O)C1(C)CCCN(Cc2cccc(C(F)(F)F)c2)C1 (configuration not stated) | inactive
58 | COc1cccc2c(O)cc(=O)n(C)c12 | 35.5 µM (active)
59 | c1ccc(-c2c[nH]c(-c3ccccc3)c2)cc1 | 20 µM (active)
60 | Cc1cc(NC(=O)CCN2CCN(Cc3ccccc3)CC2)ccc1Br | inactive
61 | CCOC(=O)c1c(C)c(C(=O)NCCc2ccc(S(N)(=O)=O)cc2)c(C)n1CC | inactive
62 | CCc1cccc(CC)c1NC(=S)Nc1ccc2cn[nH]c2c1 | inactive

— PubChem BioAssay AID651965 (National Center for Advancing Translational Sciences (NCATS), 2013)
